Screening data (PubChem BioAssay)
Rows were chosen to be rich in hits. Some 3.8% of all compounds tested hit in one or more screens of this group.
KCNH2 3.1 block: KCNH2 3.1 (human) potassium channel inhibition; 0.95% of 340,000 active; activity change, % (tested at about 1.8 µM); U2OS KCNH2 3.1, thallium flux FluxOr; hits give low values; AID 720553;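 active = maximum activity change below -70%; inconclusive = maximum activity change from -70% to -50%; inactive = maximum activity change above -50%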;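 note: thallium influx rate constant from kinetic fluorescence after stimulation buffer; % is set by controls: 0 for no effect and ±100 for the full control effect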
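Virally transduced U2OS (3.1 isoform, 4 h infection in dark at RT) → overnight 37 C → FluxOr + Red40 in HBSS/HEPES, 45 min → stimulation buffer, 2 min kinetic read → rate constant vs DMSO controls.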
MBNL1-CUG inh: MBNL1-poly(CUG) RNA binding inhibition; TR-FRET MBNL1-His/biotin-(CUG)12 binding, 665/545 ratio; Potency, µM (top dose mostly 57.5 µM), for inactives: at the highest dose activity change, negative = inhibition, actives largely listed as inhibitors; 0.036% of 280,000 active; AID 2675; active = well fitted inhibition curve with a large enough effect in the signal ratio, with a control signal flat, not every such curve was filed as active; inconclusive = small, poorly fitted or top-dose-only effect, or effect the other way, or a change in a side signal; inactive = no such curve, though single readings can be large or run the other way; the % refers to the signal ratio; note: potency is the fitted concentration of half-maximal effect; % is set by controls: 0 for no effect and ±100 for the full control effect
Target sequence (Q9NR56 whole entry, looked up): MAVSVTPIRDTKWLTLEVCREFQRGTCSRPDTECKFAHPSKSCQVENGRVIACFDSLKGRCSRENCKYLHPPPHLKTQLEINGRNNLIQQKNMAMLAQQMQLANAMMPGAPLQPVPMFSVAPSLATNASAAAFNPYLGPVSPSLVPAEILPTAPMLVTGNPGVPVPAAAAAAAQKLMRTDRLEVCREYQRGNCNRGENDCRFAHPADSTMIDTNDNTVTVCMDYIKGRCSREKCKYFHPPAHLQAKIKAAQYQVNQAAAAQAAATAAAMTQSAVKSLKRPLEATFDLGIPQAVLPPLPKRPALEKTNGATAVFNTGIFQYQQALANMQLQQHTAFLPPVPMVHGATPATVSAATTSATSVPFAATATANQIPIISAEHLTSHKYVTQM
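MBNL1-His + Biotin-(CUG)12, cpd titration 92 nM–58 uM; Tb anti-His Ab 0.055 ng/ul, SA-XL665 5 nM (final); 60 min RT; ratiometric 665/545 nm, Ex 340 nm; normalized to buffer and full-complex controls.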
PLK1 PBD inh: inhibitors of human PLK1 polo-box domain binding | P53350 | Plk1 PBD binding of FITC phosphopeptide, fluorescence polarization | Potency, µM, inactives show max response, negative = inhibition, usual class: inhibitors | 2.8% of 360,000 active | AID 720504; note: potency is the fitted concentration of half-maximal effect; series mostly up to about 57 µM; % is set by controls: 0 for no effect and ±100 for the full control effect; nearly all actives have a fitted effect of over 65% in size
VDR inhibitor: blocks the human vitamin D receptor | 0.93% of 400,000 active | Potency, µM, inactives show max response, negative = inhibition, actives largely listed as inhibitors | VDR-SRC2-3 peptide fluorescence polarization, 2 h | P11473; note: potency is the fitted concentration of half-maximal effect; % is set by controls: 0 for no effect and ±100 for the full control effect
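Fluorescence polarization assay of small-molecule disruption of VDR binding to coregulator peptide SRC2-3. Compounds and controls pin-transferred, then read after 2 h incubation at ambient room temperature.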
CBFb RUNX1 block: blocks binding between human CBF-beta and RUNX1; Q01196+Q13951; AlphaScreen CBFb-His/RUNX1-biotin binding, biochemical; Potency, µM (highest dose often 59.8 µM), without a hit: at the top dose activity, negative = inhibition, actives largely listed as inhibitors; 230,000 tested, under 10 active; note: % of control where 0% means no effect
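Room-temperature protein-protein interaction test with 30 nM each of His-tagged CBF-beta and biotinylated RUNX1, 15 min with compound, then 90 min with nickel plus streptavidin beads. Signal read in AlphaScreen mode.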
hERG WT inh: blocks the wildtype human KCNH2 potassium channel; Q12809; U2OS, BacMam KCNH2, thallium flux FluxOr; hits give low values; activity change, % at 1.84 µM; 0.37% of 340,000 active;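 active = maximum activity change below -70%; inconclusive = maximum activity change between -70% and -50%; inactive = maximum activity change above -50%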; note: % is set by controls: 0 for no effect and ±100 for the full control effect
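U2OS cells transduced with wild-type KCNH2 virus are loaded with FluxOr dye for 45 min, and thallium flux is measured in kinetic reads before and after stimulation buffer. Rate constants are normalized to DMSO controls.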
The depositor's hits bear a star; ? = inconclusive; nt = not tested or not shown; ! = a repeat was not active; [ ] = another dose, or the depositor's remark. Unless noted, calls come from the whole dose curve; as a rule, active = well fitted curve in the direction sought with a large enough effect; inconclusive = small, poorly fitted or top-dose-only effect, or another doubt; inactive = no such curve, though single readings can be large; an effect the other way counts as inactive or inconclusive.

SMILES	KCNH2 3.1 block	MBNL1-CUG inh	PLK1 PBD inh	VDR inhibitor	CBFb RUNX1 block	hERG WT inh
CCCNC(=O)N1N=C(c2ccc(N)cc2)c2cc3c(cc2C1C)OCO3 (stereo unspecified)	nt	nt	nt	-21%	18%	nt
COC(=O)Nc1ccc(OCc2ccccc2)cc1	11	3%	-8%	15%	-4%	7
Cc1ccc(S(=O)(=O)c2nc(-c3ccccc3)oc2SCC(=O)NC2CCCCC2)cc1	nt	nt	nt	-8%	nt	nt
Cc1ccc(-n2ncc3c(N(C)Cc4ccccc4)ncnc32)cc1	nt	nt	nt	7%	nt	nt
O=[N+]([O-])c1ccc(Oc2ncccn2)cc1	-1	nt	-13%	12%	nt	-7
O=C(NCC(c1cccnc1)N1CCN(Cc2ccccc2)CC1)C(=O)Nc1cccc(F)c1 (stereo unspecified)	nt	nt	nt	9%	nt	nt
Cc1ccc2sc(NNC(=O)c3cc(=O)c4ccccc4o3)nc2c1C	2	16%	-16%	7.9µM*	?	-19
Cn1nc(N)c2c(-c3ccc(Cl)cc3)c(C#N)c(N)nc21	7	?	-12%	4%	-3%	-5
CSc1nc(N(C)CCO)c2sc3nc(-c4ccco4)c4c(c3c2n1)CCC4	-11	22%	24µM*	?	-28%	-4
Cc1c(CNC2CCCCCC2)c(C(=O)O)c(C)n1Cc1c(F)cccc1Cl	nt	nt	nt	10%	nt	nt
O=C(O)/C(CC(=O)c1ccc(Cl)cc1)=N/Nc1ccc([N+](=O)[O-])cc1[N+](=O)[O-]	11	?	24µM*	-27%	nt	nt
Cc1ccc(Cn2c(=O)n(-c3cc(C)cc(C)c3)c(=O)c3oc4ccccc4c32)cc1	nt	nt	nt	12%	nt	nt
Fc1ccccc1Cn1nnc2c(-n3ccnc3)ncnc21	-11	-8%	24µM*	?	4%	2
N#Cc1c(C(F)(F)F)cc(C2CC2)nc1N1CCCC1	5	-1%	-1%	-9%	?	-5
Cc1nc(SCC(=O)Nc2ccccc2C)cc(-c2ccccc2)n1	nt	nt	nt	-9%	nt	nt
COc1ccc(C2=CC3=C(Br)C(=O)C(C)(OC(=O)C4CCCC4)C(=O)C3=CO2)cc1 (stereo unspecified)	14	14%	24µM*	?	-13%	-8
CC(=O)Nc1ccc(S[C@@H](CCN2CC[C@H](O)CCC2=O)c2ccccc2)cc1	-15	nt	13µM*	-15%	nt	-2
COc1ccc(S(=O)(=O)Nc2c(O)ccc3ccccc23)cc1OC	17	nt	30µM*	?	nt	1
COC(=O)c1sc2ccccc2c1N	19	?	27µM*	-28%	12%	-10
Cc1ccc(NC(=O)CC(c2ccc(F)cc2)N2Cc3ccccc3C2=O)cc1C (stereo unspecified)	nt	nt	nt	2%	nt	nt
COc1ccc(-n2cccc2/C=C/[N+](=O)[O-])cc1	3	18%	27µM*	?	-29%	3
O=C(OCC(=O)N(C1CCCCC1)C1CCCCC1)c1ccncc1	12	-1%	21µM*	-19%	2%	-8
CCOC(=O)c1sc(N2C(=O)C(O)=C(C(=O)c3ccco3)C2c2cccc([N+](=O)[O-])c2)nc1C (stereo unspecified)	-7	16%	30µM*	71µM*	nt	5
CC1=C(C(=O)Nc2ccc(C)cc2C)C(C(C)C)n2nc(SCc3ccccc3Cl)nc2N1 (stereo unspecified)	nt	nt	nt	-12%	nt	nt
COc1cccc(/C=C2\SC(=S)N(CCC(=O)Nc3ccc(O)cc3)C2=O)c1	-5	17%	-7%	1%	nt	-6
SMILES	KCNH2 3.1 block	MBNL1-CUG inh	PLK1 PBD inh	VDR inhibitor	CBFb RUNX1 block	hERG WT inh
Cc1ccc(Nc2nc3ccccc3s2)cc1	-2	?	-6%	-6%	-1%	-7
CC(=O)OCCOc1nc(NC(C)C)nc(NC(C)C)n1	1	6%[11.5 µM]	30µM*	?	-7%	2
CCc1nnc(SCC(=O)Nc2ccc3c(c2)OCO3)n1CC	nt	3%	-8%	2%	nt	-205*
NS(=O)(=O)c1ccc(O)c(NC(=O)c2ccc([N+](=O)[O-])o2)c1	6	nt	4.2µM*	?	-2%	7
Cc1cc(F)ccc1S(=O)(=O)NCC(c1ccco1)S(=O)(=O)c1cccs1 (stereo unspecified)	nt	nt	nt	0%	nt	nt
COC(=O)c1c(NC(=O)Cc2coc3ccc(C(C)C)cc23)sc2c1CCC2	nt	nt	nt	15%	nt	nt
Nc1nc(CN2CCN(Cc3ccc4c(c3)OCO4)CC2)nc(Nc2ccccc2)n1	-76*	-15%	-6%	1%	2%	-24
CCN(CC)CCN(C(=O)/C=C/c1cccs1)c1nc2ccc(C)cc2s1	-99*	-4%	-7%	8%	nt	-148*
Cc1ccc(Cn2c(-c3ccccc3)nc3ccccc32)cc1	nt	nt	nt	5%	nt	nt
CC1=C(C#N)C(=O)NC(=O)/C1=C\c1ccc(-c2ccc(C)cc2[N+](=O)[O-])o1	-3	nt	8.4µM*	?	-11%	2
O=C(CSc1ccc(Br)cc1)NC1CCS(=O)(=O)C1 (stereo unspecified)	3	nt	17µM*	?	nt	-13
Cc1ccc(C(=O)CC(=O)c2ccc(C(C)(C)C)cc2)cc1	-102*	0%	-14%	16%	13%	7
COc1ccc(C2=CC(c3cc(OC)c(OC)c(OC)c3)NC(=S)N2)cc1 (stereo unspecified)	-2	4%	12µM*	-12%	-5%	2
O=C(O)c1ccc(NC(=O)c2ccccc2NC(=O)c2cccc(Br)c2)cc1	-10	1%	21µM*	?	nt	-9
Cc1cc(/C=C(/C#N)c2nc3ccccc3[nH]2)c(C)n1-c1cccc([N+](=O)[O-])c1	-134*	8%	-14%	-1%	-14%	-116*
Brc1ccccc1-c1nnc(CSc2nncn2-c2ccccc2)o1	-6	-13%	27µM*	-18%	11%	-1
Cc1occc1C(=O)N1CCN(c2ccc([N+](=O)[O-])cc2)CC1	-5	?	-11%	-23%	nt	19
Cc1ccc(C(=O)NN2C(=O)c3ccc(S(=O)(=O)c4ccc(C(=O)O)cc4)cc3C2=O)cc1	32	0%	21µM*	40µM*	-1%	3
c1ccc(CCn2nnc3ccccc32)cc1	1	nt	21µM*	-23%	22%	4
CSc1nc(NCCN(C)C)c2sc3nc(-c4ccco4)c4c(c3c2n1)CCC4	-7	nt	-12%	8%	nt	-3
Cc1ccc(/C=N/N=C/c2ccc(C)cc2)cc1	3	nt	21µM*	-15%	0%	0
COc1ccc(CCNC(=O)c2cc(=O)c3cc(C)c(C)cc3o2)cc1OC	nt	nt	nt	9%	nt	nt
O=C(Nc1ccc(F)c(Cl)c1)C1CCN(c2ncnc3c2nc2n3CCCCC2)CC1	2	-8%	-13%	3%	nt	10
